# A selection: hits, their analogues and other compounds. The true share with any hit is near 11%.
# ALOX12 inhib = 12-hLO (ALOX12) enzyme inhibition. 150,000 compounds, 0.12% hits. Potency, µM (series often up to 57.1 µM), for the others: at the highest dose activity change, negative = inhibition, usual class: inhibitors. purified 12-hLO, xylenol orange hydroperoxide absorbance. AID 1452. P18054; also: potency is read from the fitted curve at half-maximal effect; nearly all actives have a fitted effect of over 55% in size
#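 Hydroperoxide formation by human 12-lipoxygenase from 40 uM arachidonic acid was followed colorimetrically via ferric-xylenol orange complex, using the 573/405 nm absorbance ratio. Enzyme concentration was 150 nM, with 30 min reaction at room temperature.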
# IMPase Li cell = membrane-permeable IMPase blocker, potentiated with lithium | Potency, µM (top dose mostly 59.4 µM), for the others: at the top dose activity, negative = IMPase inhibition, actives largely listed as inhibitors | 210,000 compounds, 0.35% hits | CHO-M1 cells, IP1 TR-FRET (IP-One), carbachol + lithium;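 also: IP1 builds up when IMPase is blocked and the TR-FRET signal falls; potency is read from the fitted curve at half-maximal effect; plate controls were basal vehicle for no effect and high inhibitor control for full effect; nearly all actives have a fitted effect of over 50% in size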
#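 CHO-M1, 2000 cells/well, 16–30 h culture; cpd + low Li+, 30 min 37C; lysis with d2-IP1/Eu-anti-IP1 Ab, 10 min RT; TR-FRET 665/620 ratio and 620 channel; AC50 via Hill.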
# ALDH1A1 inh = inhibitors of human aldehyde dehydrogenase 1A1 | Purified ALDH1A1, NADH fluorescence, propionaldehyde substrate | Potency, µM (series often up to 75.3 µM), inactives show at the highest dose activity, negative = inhibition, hits mostly inhibitors | 220,000 compounds, 7.3% hits; active = well fitted inhibition curve with a large enough effect, not every such curve was filed as active; inconclusive = small, poorly fitted or top-dose-only effect, or another doubt; inactive = no such curve, though single readings can be large or run the other way;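 also: potency is read from the fitted curve at half-maximal effect; plate controls were no enzyme wells and a reference inhibitor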
# IMPase inh = membrane-permeable compound that blocks inositol monophosphatase | P97697 | CHO-M1 cells, IP1 accumulation, HTRF TR-FRET ratio | inhibition (IP1 accumulation), % at 46.1 µM | 120,000 tested, under 10 active; active = well fitted curve in the direction sought with a large enough effect in the signal ratio, not every such curve was filed as active; inconclusive = small, poorly fitted or top-dose-only effect, or a change in a side signal; inactive = no such curve, though single readings can be large or run the other way; the % refers to the signal ratio;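 also: cells stimulated with carbachol in lithium chloride buffer; plate controls were DMSO basal wells for no effect and reference inhibitor wells for full effect; higher means more IMPase inhibition seen as more IP1 and lower FRET ratio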
# Target sequence (P97697 whole entry, looked up): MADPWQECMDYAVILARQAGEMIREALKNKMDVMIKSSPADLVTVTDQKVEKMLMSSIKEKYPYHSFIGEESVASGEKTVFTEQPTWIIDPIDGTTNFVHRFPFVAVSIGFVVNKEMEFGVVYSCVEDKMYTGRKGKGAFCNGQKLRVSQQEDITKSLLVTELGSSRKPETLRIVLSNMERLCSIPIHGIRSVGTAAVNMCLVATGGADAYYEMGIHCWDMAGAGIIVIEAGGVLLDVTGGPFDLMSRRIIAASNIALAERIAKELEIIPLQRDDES
#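 In this qHTS, compounds (final up to 46 uM) act on CHO-M1 cells that are then activated through the M1 receptor with carbachol, in pH 7.4 buffer containing 50 mM LiCl, for 30 min. IP1 accumulation is quantified by the IP-One immunoassay.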
# HPGD inh = HPGD (human) dehydrogenase inhibition; purified HPGD, NADH fluorescence kinetic, PGE2 substrate; Potency, µM, inactives show at the top dose activity change, negative = inhibition, actives largely listed as inhibitors; 150,000 compounds, 4.3% hits; AID 894; P15428; active = well fitted inhibition curve with a large enough effect, not every such curve was filed as active; inconclusive = small, poorly fitted or top-dose-only effect, or another doubt; inactive = no such curve, though single readings can be large or run the other way; also: potency is read from the fitted curve at half-maximal effect
# Target sequence (P15428 whole entry, looked up): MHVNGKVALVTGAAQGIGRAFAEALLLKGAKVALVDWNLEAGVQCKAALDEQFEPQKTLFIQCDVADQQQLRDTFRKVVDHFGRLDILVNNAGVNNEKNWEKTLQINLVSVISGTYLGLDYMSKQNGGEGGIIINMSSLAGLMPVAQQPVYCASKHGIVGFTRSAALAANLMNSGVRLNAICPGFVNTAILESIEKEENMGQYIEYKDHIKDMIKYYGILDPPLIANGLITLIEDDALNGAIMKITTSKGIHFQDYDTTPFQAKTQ
#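 NADH formation kinetics: reaction with 30 uM PGE2 and 1 mM NAD+ (final), 20 nM enzyme, Tris-HCl pH 8 with Tween 20, after 15 min compound preincubation at room temperature. Fluorescence change, last versus first of five reads.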
# PNC inhibitor = blocks assembly of the perinucleolar compartment; PC3M PTB-GFP, PNC prevalence imaging, 16 h; stronger effect = lower value; activity change (PNC), negative = inhibition, % at 10 µM; 140,000 compounds, 3.1% hits;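 active = readout at or below -70, meaning at least 70% loss of cells showing the perinucleolar compartment, a nuclear body marking cancer cells; inconclusive = readout between -30 and a set limit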;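 also: plate controls were DMSO wells for no effect and camptothecin positive control wells for full effect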
#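 Read-out is percentage of cells bearing a perinucleolar compartment, from automated 20x imaging of fixed, Hoechst-stained PC3M PTB-GFP cells. Cells were seeded 4 h, then exposed 16 h to compound (23 nl of library stock) in duplicate plates.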
# An asterisk follows results filed as active; ? = inconclusive; / = no result shown; [ ] = dose if it differs, or a comment. Unless noted, calls follow the shape of the dose curve; as a rule, active = well fitted curve in the direction sought with a large enough effect; inconclusive = small, poorly fitted or top-dose-only effect, or another doubt; inactive = no such curve, though single readings can be large; an effect the other way counts as inactive or inconclusive. Unless noted, % is scaled to controls: 0 for no effect and ±100 for the full control effect.
SMILES,ALOX12 inhib,IMPase Li cell,ALDH1A1 inh,IMPase inh,HPGD inh,PNC inhibitor
CCCc1cc(-c2n[nH]c(=S)n2C(C)c2ccccc2)cs1 (stereo not given),-30%,29%[38.3 µM],?,7,13µM*,28
O=C(c1ccccc1NS(=O)(=O)c1cccc2cccnc12)N1CCOCC1,/,?,13%,/,/,/
N#Cc1ccc(NC(=O)CNc2cc(S(=O)(=O)N3CCOCC3)ccc2NCC2CCCO2)cc1 (stereo not given),/,4%,18µM*,/,/,/
Cc1ccc(C2CC2C(=O)NNC(=S)Nc2ccc(Cl)cc2)cc1 (stereo not given),17%,5%,8.9µM*,-2,?,-97*
COc1c2c(cc3c1C(CC(=O)c1c(O)c(OC)c4occc4c1OC)[N+](C)(C)CC3)OCO2 (stereo not given),/,19%,-12%,/,-7%,/
COC(=O)c1ccc(NC(=O)CN2C(=O)CNC2=O)cc1,-15%,4%[38.3 µM],18µM*,-2,-19%,-26
O=C1c2ccccc2C(=O)N1CCCCN(C(=O)c1ccc(Cl)s1)c1ccc(Cl)cc1,-1%,18%,4.5µM*,/,-17%,94
COc1ccc(C(=O)c2coc3ccc(O)c(CN4CCCCC4)c23)cc1,-2%,55%[38.3 µM],13µM*,7,-17%,2
CCCCc1nc2c(c3c1C[C@H](C)OC3)CN(S(=O)(=O)c1ccc(Cl)c3nonc13)CC2,-3%[11.4 µM],5%,?,/,-2%,/
O=C(CN1C(=O)CCC1=O)NCC12CC3CC(CC(C3)C1)C2,-5%,-20%[38.3 µM],1.1µM*,?,-5%,22
O=C(O)c1cccc(Oc2ccccc2[N+](=O)[O-])c1,-2%,-3%,0%,/,-11%,-116*
Cc1cc(=O)n2[nH]c(=O)c(N=Nc3ccccc3)c2[nH]1,-6%,14%[38.3 µM],?,22,?,?
COc1ccccc1-c1c(C)nn2c(C(F)(F)F)cc(-c3ccccc3)nc12,/,/,/,1,/,/
CCC1(CC)Cc2ccccc2-c2nc(NCCO)[nH]c(=O)c21,0%,-1%,?,-10,?,-100*
CCCn1c(CN2CCN(C(=O)c3ccco3)CC2)nc2c1c(=O)n(C)c(=O)n2C,5%,28%[38.3 µM],-7%,-2,-6%,-12
COC(=O)Nc1ccc(Cc2ccncc2)cc1,/,6%,15%,/,/,/
O=C(c1cnc2ccccn2c1=O)N1CCCc2ccccc21,-2%,-5%[38.3 µM],8.9µM*,2,-9%,21
CCOc1nc(NCCC2=CCCCC2)nc(N2CCOCC2)n1,0%,3%,-9%,-7,-7%,-23
CCN(CC(=O)Nc1c(F)cccc1F)C(=O)CCc1ccc(OC)cc1,/,4%,14µM*,/,/,/
CS(=O)(=O)Nc1cccc(-c2ccc3ncnc(NCCN4CCOCC4)c3c2)c1,/,-2%,22%,/,/,/
CCOC(=O)c1sc(NC(=O)c2ccncc2)c(C#N)c1C,-7%,1%,3.2µM*,/,14µM*,-4
Cc1cccc2cc(CN(Cc3ccco3)C(c3nnnn3CCc3ccccc3)C(C)C)c(=O)[nH]c12 (stereo not given),-27%,12%[38.3 µM],32µM*,7,?,-99*
CC(C)NC(=O)N1CCCC2(CCN(C(=O)c3cccc(F)c3)CC2)C1,0%,6%,15%,/,-3%,/
CN(c1ccc(C(=O)N2CCN(Cc3ccc4c(c3)OCO4)CC2)cc1)S(=O)(=O)c1ccccc1,4%,35%[38.3 µM],8%,6,-9%,-23
COc1cc(/C=c2\s/c(=C(/C#N)C(=O)N3CCCC3)n(-c3ccccc3)c2=O)ccc1O,-3%,-17%[38.3 µM],23%,1,-13%,?
SMILES,ALOX12 inhib,IMPase Li cell,ALDH1A1 inh,IMPase inh,HPGD inh,PNC inhibitor
CCOC(=O)C1=C(C)NC(C)=C(C(=O)OCC)C1C(=O)OCC(=O)N1CCc2ccccc21,-9%,0%[38.3 µM],10%,5,-19%,-99*
C/C(CCC(=O)OC[C@@H]1O[C@H](C#Cc2ccccc2)C=C[C@@H]1Oc1ccc(C)cc1)=N/O[C@@H](C)c1cc(-c2c(C)cc(C)cc2C)no1,/,/,10%[13.5 µM],/,/,/
COc1ccccc1-c1nc(S(=O)(=O)c2ccccc2)c(N2CCC(C)CC2)o1,/,/,/,-3,/,/
CCOC(=O)CSc1nc2ccccc2n1C(=O)OCC,-3%,-6%[38.3 µM],6%,?,-5%,17
O=C(NCC1CCCCC1)c1cc([N+](=O)[O-])ccc1N1CCOCC1,/,20%,?,/,/,/
c1ccc(CCNc2nc(-c3ccccn3)cs2)cc1,/,13%,32µM*,/,/,/
Cc1cccc(Nc2nnc(-c3ccc(C)c(S(=O)(=O)N4CCN(C)CC4)c3)c3ccccc23)c1,/,/,/,7,/,/
Cc1cc(C)cc(Nc2nc3ccccc3nc2-n2nc(C)cc2C)c1,/,/,/,6,/,/
COc1ccccc1NC(=O)CSc1nnc2c3ccccc3n(C(C)C)c2n1,/,/,/,1,/,/
CCCCn1c(=N)c(S(=O)(=O)c2ccc(Cl)cc2)cc2c(=O)n3cccc(C)c3nc21,/,/,/,-8,/,/
COc1cc(/C=N/NC(=O)CC2(C)OCCCO2)ccc1OCc1ccccc1,-1%,8%,11µM*,/,?,-1
O=C1CC(SC2=NCCS2)C(=O)N1c1ccc(Cl)cc1 (stereo not given),-4%,-4%,?,/,-14%,72
Cc1ccc(NC(=O)NC2=NN(c3ccccc3)C(=O)/C2=C2/CCCN2C)cc1,/,43%,7.1µM*,/,/,/
CN(C)/C=C/c1onc(-c2c(F)cccc2Cl)c1C#N,/,?,3.5µM*,/,/,/
CN(C)C(=O)c1cc2cc([N+](=O)[O-])ccc2s1,0%,-3%[38.3 µM],-4%,-3,-15%,-24
O=C(CCNc1ccc(F)c(Cl)c1)c1ccco1,-4%,2%[38.3 µM],3.5µM*,7,-7%,-10
Cc1cc(C)c(OCC(=O)Nc2nnn(C)n2)c(Br)c1,5%,5%,-1%,-4,-12%,-100*
N#CC1=C2SCN(c3ccccc3)CN2C(=O)CC1c1ccccc1Cl (stereo not given),?,8%[38.3 µM],3.2µM*,2,7.9µM*,-1
COc1ccc(/C=C2\SC(=O)N(CCNC(=O)Cc3coc4cc(OC)ccc34)C2=O)cc1,1%,16%,13%,/,-11%,22
Cn1c(C(=O)OCC(=O)NCC2CCCO2)cc2sccc21 (stereo not given),0%,2%,-23%,-5,16µM*,?
Cn1c(N)c(C(=O)COC(=O)c2ccc(Cl)nc2)c(=O)n(C)c1=O,/,-8%,0%,/,/,/
CCOC(=O)/C(=C\c1cccnc1)C(=O)c1cc(C(C)=O)c(Nc2ccccc2)s1,-14%,43%[38.3 µM],?,10,20µM*,-111*

# Assay outcomes deposited in PubChem BioAssay by National Center for Advancing Translational Sciences (NCATS).
